As usually defined, the viability is a read-out of living cells in per cent, often relative to untreated cells. Usually inhibition stands for the relative decrease from the control value, in per cent.

A short description of assay [1]: P. berghei load reduction in hepatocytes – cell-based, HepG2, luciferase luminescence, HepG2 viability, primary screen (AID 624349; in the data active = parasite load remaining mostly below about 12%, no sharp cut-off; inactive = mostly above about 10%;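 also: 100% = mean of DMSO negative control wells on the same plate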). As to conditions: P. berghei liver stage in HepG2, luciferase luminescence, concentration not given here; parasite load remaining: stronger effect = lower value; viability: measured here: HepG2 viability without parasites.
Assay [2] is described as follows: signal quenchers or enhancers, Cy5 substrate/SSB – biochemical, NIH Clinical Collection, E. coli SSB, artefact control for HCV NS3 helicase inhibitor project (AID 743268; call rule not given here). To be noted: Cy5-oligo bound E. coli SSB, fluorescence interference.
Assay [3] has as its system Hepatitis C virus NS3 helicase. Description: blockers of NS3h binding to DNA – biochemical, fluorescence polarization, NIH Clinical Collection, primary screen (AID 743270; call rule not given here). To be noted: NS3 helicase binding to Cy5-dT15 DNA, stronger effect = higher value, concentration not given here. In general terms: Fluorescence polarisation rises when a labelled molecule tumbles more slowly, as on binding a larger partner.

Assay [4] concerns the target Single-stranded DNA-binding protein (Escherichia coli (strain K12)) (UniProt P0AGE0). Description: SSB-ssDNA binding inhibitors – biochemical, fluorescence polarization, NIH Clinical Collection, counter-screen for HCV NS3 helicase inhibitor project (AID 743271; in the data active = inhibition above about 28%). As to conditions: E. coli SSB-DNA binding, stronger effect = higher value, concentration not given here.
Assay [5] can be described thus: compounds distorting NS3 helicase fluorescence signal – biochemical, NIH Clinical Collection, artefact control for HCV NS3 helicase inhibitor project (AID 743272; call rule not given here;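 also: HCV NS3 helicase with a Cy5 labelled single stranded DNA probe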). As to conditions: fluorescence interference counterscreen, HCV NS3 helicase assay; stronger effect = lower value. Background: Counterscreens check selectivity or assay interference.
The nature of assay [6]: modulation of C. elegans fzo-1 (AID 1259413; call rule not given here;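 also: fzo-1 mutant C. elegans worms in liquid wells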). As to conditions: C. elegans fzo-1 modulator screen, mean read-out; stronger effect = higher value.
A short description of assay [7]: viability loss with induced miR-34 in A549 – imaging, A549 dox-inducible miR-34, nuclei and caspase counts, primary screen (AID 1347080;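 active = compounds whose cell count with miR-34 switched on is under 0.7 times the count with it off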). To be noted: A549 miR-34 inducible, Hoechst nuclei count, 48 h.
Assay [8] in a line: MELAS cybrid and Rieske KO viability enhancers – cell-based, MELAS cybrids, Rieske KO mouse fibroblasts, CellTiter-Glo, primary screen (AID 1508586;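 active = mean z-score across replicates of 1.96 or higher in either the MELAS or the Rieske mutant cell line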;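 also: z relative to plate mean and SD of compound and empty wells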). To be noted: low glucose.
Assay [9] in a line: galactose survival enhancers in mitochondrial complex I cybrids – cell-based, galactose medium, ATP luminescence, primary screen (AID 1645843;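 active = z-score of at least 1.8 in each of two replicates, scored against plate mean and spread of sample wells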;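 also: positive z means more ATP and so rescue of galactose-driven cybrid death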). As to conditions: complex I mutant cybrid cells, 72 h, stronger effect = higher value.
Another assay deals with F380Y. Description: BK channel mutant inhibitors and activators – cell-based, U2OS BacMam, thallium flux, beta subunits, selectivity assay, profiling panel (AID 1259406).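 Also: initial slope of Thallos dye fluorescence rise after thallium is added; log ratio against the mean of 0.3% DMSO vehicle wells on the same plate.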 As to conditions: U2OS BacMam BK variants, at 30 µM.
Another assay concerns F380Y/beta1. The assay is described as above. To be noted: U2OS BacMam BK variants, at 30 µM.
In a further assay the test system is F380Y/beta2Delta. Described as above. As to conditions: U2OS BacMam BK variants, at 30 µM.
Another assay concerns F380Y/beta4. The assay is described as above. To be noted: U2OS BacMam BK variants, at 30 µM.
In assay [10] the target is Calcium-activated potassium channel subunit alpha-1 (Homo sapiens) + Leucine-rich repeat-containing protein 26 (Homo sapiens) (UniProt Q12791+Q2I0M4). The assay is described as above. As to conditions: U2OS BacMam BK variants, F380Y/Slo1WT/gamma1, at 30 µM.
Chain of Calcium-activated potassium channel subunit alpha-1 (Homo sapiens) + Leucine-rich repeat-containing protein 26 (Homo sapiens) (Q2I0M4 whole entry, looked up, one chain of several): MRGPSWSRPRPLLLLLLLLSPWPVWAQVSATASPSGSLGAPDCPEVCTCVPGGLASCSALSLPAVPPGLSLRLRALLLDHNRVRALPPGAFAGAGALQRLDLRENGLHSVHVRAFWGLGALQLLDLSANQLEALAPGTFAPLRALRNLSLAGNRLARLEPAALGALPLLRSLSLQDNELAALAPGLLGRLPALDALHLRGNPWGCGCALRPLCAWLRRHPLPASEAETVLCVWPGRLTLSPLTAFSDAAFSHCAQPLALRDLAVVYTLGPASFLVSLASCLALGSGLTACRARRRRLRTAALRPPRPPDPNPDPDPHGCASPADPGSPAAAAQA
The subject of the next assay is R275C. The assay is described as above. As to conditions: U2OS BacMam BK variants, at 30 µM.
A further assay has as its system R275C/beta1. Described as above. To be noted: U2OS BacMam BK variants, at 30 µM.
In the next assay the test system is R275C/beta2Delta. Described as above. To be noted: U2OS BacMam BK variants, at 30 µM.
For the next assay, the system named is R275C/beta4. The assay is described as above. To be noted: U2OS BacMam BK variants, at 30 µM.
Another assay concerns R275C/Slo1WT/beta2. Described as above. As to conditions: U2OS BacMam BK variants, at 30 µM.
In assay [11] the test system is Neuropilin-2 / VEGF-C interaction (human). Description: small molecules blocking Neuropilin-2/VEGF-C interaction – biochemical, microplate binding format, z-score (AID 743281; call rule not given here). As to conditions: microplate NRP2/VEGF-C binding assay; stronger effect = lower value.
Setting [12] is: stronger effect = lower value, cell number ratio, induced over uninduced.
Where [13] appears, read: measured here: relative caspase fold change +Dox/-Dox.
Where [14] appears, read: measured here: total cells with miR-34 induction, stronger effect = lower value.
The mark [15] stands for this setting: measured here: total cells without miR-34 induction.
The mark [16] stands for this setting: MELAS cybrid survival, CellTiter-Glo 48 h, stronger effect = higher value.
Where [17] appears, read: Rieske KO mouse fibroblast survival, CellTiter-Glo 72 h.

Molecules are shown by their SMILES. Where “and” joins values, the source holds several entries; their conditions need not be identical. Equal entries are not always repeated. Calls of active or inactive are those of the source.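 The calls were made as follows, unless noted: active = thallium flux through the channel raised or lowered by more than 3 SD from vehicle-only wells, actives on both sides; inactive = the rest.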

Take `NC(Cc1cc(I)c(Oc2ccc(O)c(I)c2)c(I)c1)C(=O)O` (configuration not stated): in assay [1], the parasite load remaining was 39.9% (inactive). For the same molecule, in assay [1], the viability is 106%. Moreover, the fluorescence ratio in assay [2] is 0.99 (inactive); in assay [5], 0.92 (inactive). In addition, the inhibition in assay [3] was -1.36% (inactive); in [4], 1.81% (inactive). In addition, the mean signal in assay [6] is 230 (inactive). Further, the fold change in [7] (setting [12]) is 0.986 (inactive) and 0.874 (inactive); in assay [7] (setting [13]), 1.58 and 0.636. Moreover, the cell count in assay [7] (setting [14]) is 9780 and 7770; in assay [7] (setting [15]) it was 9910 and 8890. The z-score in assay [8] (setting [16]) was -0.101 (inactive); in assay [8] (setting [17]), 0.0136; in assay [9], -1.5 (inactive). Moreover, the log fold change Tl+ flux in the assay on F380Y is 0.0253 (inactive); with F380Y/beta1 it was 0.112 (inactive); in the assay on F380Y/beta2Delta, 0.058 (inactive); in the assay on F380Y/beta4, 0.107 (active); in assay [10], 0.0742 (inactive); in the assay on R275C, 0.047 (inactive). Further, the log fold change Tl+ flux with R275C/beta1 is 0.0451 (inactive); in the assay with R275C/beta2Delta, 0.136 (active); with R275C/beta4 it was 0.254 (active); with R275C/Slo1WT/beta2, -0.125 (active).
In the case of `O=C1C(c2c(O)[nH]c3ccccc23)=Nc2ccccc21`, the parasite load remaining in assay [1] is 27.8% (inactive). The viability in assay [1] amounted to 67.8%. For the same molecule, the fluorescence ratio is 1.08 (inactive) in [2] and 1.13 (inactive) in [5]. Further, the inhibition in [3] was 26.5% (active); in assay [4], 18.4% (inactive). Further, the molecule was called inactive in [11]. Besides, the mean signal in [6] was 275 (inactive). For the same molecule, the fold change is 0.964 (inactive) and 0.92 (inactive) and 0.909 (inactive) in assay [7] (setting [12]); 1.03 and 0.816 and 0.7 in assay [7] (setting [13]). The cell count in assay [7] (setting [14]) was 8910 and 4890 and 7650; in assay [7] (setting [15]), 9240 and 5320 and 8410. Also, the z-score in [8] (setting [16]) was -0.237 (inactive); in assay [8] (setting [17]) it was -0.638; in [9] it was -0.25 (inactive). In addition, the log fold change Tl+ flux in the assay on F380Y is 0.00735 (inactive); in the assay with F380Y/beta1, 0.00413 (inactive); with F380Y/beta2Delta, -0.012 (inactive); in the assay on F380Y/beta4, 0.0357 (inactive); in [10] it was -0.019 (inactive); in the assay on R275C it was 0.0422 (inactive). Moreover, the log fold change Tl+ flux in the assay with R275C/beta1 is 0.013 (inactive); in the assay on R275C/beta2Delta, -0.00188 (inactive); with R275C/beta4 it was 0.0134 (inactive); in the assay on R275C/Slo1WT/beta2, 0.0591 (inactive).
As to `COc1cc(C[C@@H](CO)[C@H](CO)Cc2ccc(O)c(OC)c2)ccc1O`, the parasite load remaining in assay [1] was 74.6% (inactive). The viability in assay [1] is 77.7%. For the same molecule, the values for the fluorescence ratio in assay [2] and in assay [5] were 0.93 (inactive) and 0.88 (inactive), respectively. In addition, the values for the inhibition in [3] and in assay [4] were -1.09% (inactive) and 3.54% (inactive), respectively. In [11], the z-score was 0.125 (inactive). For the same molecule, the mean signal in assay [6] is 248 (inactive). Besides, the log fold change Tl+ flux was 0.00354 (inactive) in the assay with F380Y; 0.0295 (inactive) in the assay on F380Y/beta1; 0.0145 (inactive) with F380Y/beta2Delta; 0.00227 (inactive) in the assay with F380Y/beta4; 0.0262 (inactive) in assay [10]; -0.00612 (inactive) with R275C. Besides, the log fold change Tl+ flux was -0.00624 (inactive) with R275C/beta1, -0.0204 (inactive) with R275C/beta2Delta, -0.0506 (inactive) in the assay with R275C/beta4 and 0.0317 (inactive) in the assay with R275C/Slo1WT/beta2.

The values are drawn from PubChem BioAssay.
